The results in this text go back to PubChem BioAssay.

The test system of test [1] is Human papillomavirus type 1a protein E7 (residues 44-93). As to the kind of experiment: small molecules binding HPV E7 44-93 – biochemical, small-molecule microarray, residues 44-93, 635 nm fluorescence, primary screen (AID 1108).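 Also: E7 fragment applied at 1 µg/mL in TBST for 1 h at 4 C; score combines spot fluorescence with its signal to noise ratio.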 The conditions noted are these: fluorescence 635 nm, higher = more signal.
Test [2] can be described thus: hepatitis C replication reporter changes, two-sided – Huh7 cells, luciferase reporter, HCV replication inhibitor project, primary screen (AID 1109).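 Also: huh7 hepatoma cells harbouring a luciferase neomycin HCV replicon reporter; luciferase luminescence as measure of HCV replicon replication; test concentration not given here.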 The conditions noted are these: Huh7 HCV replicon luciferase reporter, 48 h; higher = more signal. (In general: A reporter such as luciferase makes a cellular process visible.)
Test [3] concerns the target Left-right determination factor 2 (Homo sapiens) (UniProt O00292). As to the kind of experiment: small molecules binding LEFTY2 protein – biochemical, small-molecule microarray, 635 nm fluorescence scan, primary screen (AID 1110). The conditions noted are these: higher = more signal.
The target of test [4] is Calmodulin-1 (Homo sapiens) (UniProt P0DP23). As to the kind of experiment: small molecules binding calmodulin-1 with EGTA – biochemical, small-molecule microarray, Cy5-labelled CALM1, profiling panel (AID 1111).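 Also: labelled calmodulin applied in Tris saline Tween buffer holding calcium plus EGTA and DTT.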 The conditions noted are these: Cy5-CALM1 binding fluorescence, higher = more signal.
For test [5] the target is unchanged. As to the kind of experiment: small molecules binding Ca-loaded calmodulin-1 – biochemical, small-molecule microarray, Cy5-labelled CALM1, plus calcium, artefact control for SMM control-protein annotation, profiling panel (AID 1112).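 Also: score merges spot fluorescence with signal to noise from triplicate slides.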 The conditions noted are these: Cy5-CALM1 binding fluorescence, higher = more signal.
The nature of test [6]: probe aWnt5a binding to arrayed compounds – biochemical, biotinylated probe, 635/667 nm fluorescence, primary screen (AID 1113).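 Also: score merges 667 nm fluorescence intensity with signal-to-noise per printed feature.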 The note with it: small-molecule microarray, higher = more signal.
A short description of test [7]: probe aShh binding to arrayed compounds – biochemical, biotinylated probe, 635/667 nm fluorescence, primary screen (AID 1114).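 Also: probe is biotin-labelled aShh protein from a stem cell growth factor screen; measures binding of labelled protein to compounds printed on the slide; score merges feature fluorescence at 667 nm with signal-to-noise.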 The note with it: small-molecule microarray, higher = more signal.
Test [8] is described as follows: probe aNog binding to arrayed compounds – biochemical, biotinylated probe, 635/667 nm fluorescence, primary screen (AID 1115).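 Also: probe is biotinylated aNog protein used at 0.15 µg/mL for 1 h at 4 C; z-score combines 667 nm fluorescence of each spot with its signal to noise.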 The note with it: small-molecule microarray, higher = more signal.
The target in test [9] is Torsin-1A-interacting protein 1 (Homo sapiens) (UniProt Q5JTV8). As to the kind of experiment: compound microarray binding of lysate hLAP1 – cell lysate, small-molecule microarray, COS7 lysate, 635/667 nm fluorescence, primary screen (AID 1116). The conditions noted are these: 635 nm fluorescence, higher = more signal.
Test [10] has as its target Alpha-bungarotoxin (Bungarus multicinctus) (UniProt P60615). As to the kind of experiment: compounds binding labelled alpha-BTX control protein – biochemical, small-molecule microarray, Alexa647 label, 635/667 nm fluorescence, artefact control for SMM control protein annotation, profiling panel (AID 1117). The note with it: alpha-BTX-A647 binding fluorescence, higher = more signal.

Alpha-bungarotoxin (Bungarus multicinctus), sequence (P60615 whole entry, looked up): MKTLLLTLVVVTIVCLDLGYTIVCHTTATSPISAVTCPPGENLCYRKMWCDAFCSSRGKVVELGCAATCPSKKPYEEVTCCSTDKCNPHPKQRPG
Torsin-1A-interacting protein 1 (Homo sapiens), sequence (Q5JTV8 whole entry, looked up): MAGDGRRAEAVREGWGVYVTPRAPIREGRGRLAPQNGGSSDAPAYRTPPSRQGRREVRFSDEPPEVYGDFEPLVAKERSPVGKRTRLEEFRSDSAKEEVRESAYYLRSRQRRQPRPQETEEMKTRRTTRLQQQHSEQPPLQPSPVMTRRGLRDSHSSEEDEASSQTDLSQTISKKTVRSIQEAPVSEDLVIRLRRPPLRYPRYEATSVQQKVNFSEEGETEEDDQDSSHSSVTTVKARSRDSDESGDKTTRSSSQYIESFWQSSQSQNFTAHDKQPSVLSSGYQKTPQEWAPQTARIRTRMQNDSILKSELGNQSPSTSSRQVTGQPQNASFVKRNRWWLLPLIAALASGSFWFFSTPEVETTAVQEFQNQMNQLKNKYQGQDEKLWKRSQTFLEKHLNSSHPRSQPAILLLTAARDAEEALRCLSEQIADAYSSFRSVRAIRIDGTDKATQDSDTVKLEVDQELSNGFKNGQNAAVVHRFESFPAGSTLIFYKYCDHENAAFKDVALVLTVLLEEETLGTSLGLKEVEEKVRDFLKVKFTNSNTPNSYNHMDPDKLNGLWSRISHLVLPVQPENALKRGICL
Left-right determination factor 2 (Homo sapiens), sequence (O00292 whole entry, looked up): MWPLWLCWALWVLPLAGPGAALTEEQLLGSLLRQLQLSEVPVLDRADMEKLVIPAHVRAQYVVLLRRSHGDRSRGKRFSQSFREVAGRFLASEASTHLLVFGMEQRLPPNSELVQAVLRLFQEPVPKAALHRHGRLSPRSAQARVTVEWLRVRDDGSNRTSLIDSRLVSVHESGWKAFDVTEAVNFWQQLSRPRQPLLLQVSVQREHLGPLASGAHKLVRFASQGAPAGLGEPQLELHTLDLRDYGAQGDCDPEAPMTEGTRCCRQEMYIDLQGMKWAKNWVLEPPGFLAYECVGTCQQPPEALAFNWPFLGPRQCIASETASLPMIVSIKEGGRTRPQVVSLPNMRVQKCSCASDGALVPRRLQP

As to `COC(=O)[C@]1(CCC(=O)OC(C)(C)C)N=C(c2ccc(OCCCO)cc2)O[C@@H]1c1ccccc1CN=[N+]=[N-]`, the composite z-score was -0.0058 in test [1]; -0.684 in test [3]; 0.884 in [4]; 0.367 in [5]; -0.0045 in [6]; 0.147 in [7]. In addition, the figures for the composite z-score in [8], in test [9] and in test [10] were 0.977, 0.157 and 0.869, respectively. In [2], this molecule came in with a z-score of -3.32.
Take `COCCOC(=O)N1C(=O)[C@@]2(c3cc(C#CCC(C(=O)OC)C(=O)OC)ccc31)[C@H](C(=O)N1CCN(c3ncccn3)CC1)[C@H]1C(=O)O[C@H](c3ccccc3)[C@H](c3ccccc3)N1[C@@H]2c1ccccc1OCCO`: the composite z-score in test [1] is 1.38; in test [3], 1.16; in test [4], 0.875; in test [5], -0.487; in test [6], -0.0403; in test [7], -0.17. The composite z-score is -0.141 in [8], 0.351 in test [9] and 1.29 in test [10]. The same molecule gave a z-score in test [2] of -1.94.
`C=CC[C@@]1(C(=O)NCCN2CCOCC2)N=C(c2ccc(OCCCO)cc2)O[C@@H]1c1ccccc1N=[N+]=[N-]`: the composite z-score was 0.446 in [1]; 0.187 in test [3]; 1.26 in [4]; 0.581 in test [5]; -0.1 in test [6]; -0.215 in test [7]. Further, the composite z-score in test [8] was -0.0119; in test [9], 1.76; in test [10], 0.841. Further, the z-score in [2] is -1.23.
Regarding `CC(C)NC(=O)[C@@]1(c2ccc([N+](=O)[O-])cc2)CC(=O)N(C2CCCCC2)[C@@H]1c1ccc(CO)cc1I`, the composite z-score in test [1] is 0.621; in test [3] it was -0.159; in test [4], 0.249; in test [5], 0.272; in [6], 0.0375; in test [7] it was -0.189. Further, the composite z-score in [8] was 0.176; in test [9], 0.707; in test [10], -0.174. Besides, in [2], the z-score was -2.16.
Regarding `CC(=O)NCCCC[C@@H]1NC(=O)[C@@H]2C[C@H](C(=O)NCCCCCNC(=O)CS)[C@H](c3cccc(OCCO)c3)N2C1=O`, the composite z-score in test [1] was -0.0596; in [3], 0.837; in test [4], -0.646; in test [5], -0.754; in test [6], -0.214; in test [7], -0.0533. The composite z-score in test [8] was -0.0533; in test [9] it was -0.443; in [10] it was -0.0629. The z-score in test [2] is -0.652.
`CN(C)C(=O)[C@@]1(CCS(=O)(=O)c2ccccc2)COC(c2ccc(OCCCO)cc2)=N1`: the composite z-score was 1.31 in test [1]; 0.149 in [3]; 0.614 in test [4]; -0.429 in test [5]; -0.154 in test [6]; 0.414 in test [7]. Moreover, the figures for the composite z-score in test [8], in [9] and in test [10] were -0.288, 2.75 and 0.301, respectively. Also, the z-score in test [2] was -2.25.
With `COCCOC(=O)N1C(=O)[C@@]2(c3ccccc31)[C@H](c1ccc(O)cc1)N1[C@H](c3ccccc3)[C@H](c3ccccc3)OC(=O)[C@H]1[C@@H]2C(=O)Nc1nc2ccccc2s1`, the composite z-score is 1.19 in test [1]; 0.118 in test [3]; 1.29 in test [4]; 0.501 in [5]; -0.0276 in test [6]; 0.249 in test [7]. Besides, the values for the composite z-score in test [8], in [9] and in test [10] were 0.0308, 1.33 and 1.87, respectively. The molecule further registered a z-score in test [2] of -0.993.
For `[N-]=[N+]=NCc1ccccc1[C@@H]1OC(c2ccc(OCCCO)cc2)=N[C@]1(Cc1ccccc1)C(=O)NCC(O)CO` (stereo not given in full), the composite z-score in test [1] is -0.0042; in test [3] it was -0.559; in [4], 0.168; in [5], 0.305; in test [6], 0.262; in [7] it was 0.559. The composite z-score in [8] was determined as 1.99; in test [9] it was 1.95; in test [10], 2.68. Moreover, the z-score in test [2] was -1.16.
As for `C=CCN1C(=O)[C@]2(O[C@H](CCn3cc([C@H](O)c4ccccc4)nn3)[C@@H]([Si](C)(C)c3ccc(OC)cc3)[C@@H]2C)c2cc(N3CCC3=O)ccc21`, the composite z-score in [1] is 1.34; in test [3], 0.152; in test [4] it was 0.439; in [5] it was -0.022; in [6], -0.0685; in test [7], 0.0253. Besides, the figures for the composite z-score in test [8], in test [9] and in test [10] were 0.328, 0.549 and 1.07, respectively. In test [2], this molecule gave a z-score of -3.08.
For the molecule `CCOC(=O)C1=C[C@@H](C(C)(C)C)N(S(=O)(=O)c2ccc(C)cc2)[C@H]1c1ccc(F)cc1`, the composite z-score in test [1] is 1.41; in test [3], 0.653; in test [4], 1.49; in test [5] it was 0.083; in [6] it was 0.0668; in [7], -0.1. The values for the composite z-score in [8], in test [9] and in test [10] were 0.509, 0.992 and 1.15, respectively. This molecule also displayed a z-score in test [2] of -1.59.
As for `CC1CC/C=C\[C@H]2OC34C=CCN(C(C)(C)C)C(=O)[C@H]3N(C(C)CO)C(=O)[C@@H]4C2C(=O)O1` (stereo not given in full), the composite z-score was -0.864 in [1]; -0.442 in test [3]; -1.19 in test [4]; -1.23 in test [5]; -0.124 in test [6]; -0.0011 in test [7]. The composite z-score in test [8] is -0.219; in [9], -0.23; in test [10], -0.942. Also, the z-score in test [2] was -1.4.
In the case of `C=CCC(OC(C)=O)[C@@H]1[C@@H](N(Cc2ccc(-c3ccccc3)cc2)C(=O)c2ccc(-c3ccccc3)cc2)c2cc(OCCCO)ccc2N1C(=O)Cc1ccc2ccccc2c1` (stereo not given in full), the composite z-score in test [1] was 0.422; in test [3], 0.0959; in test [4], 0.436; in [5] it was 0.704; in test [6], -0.0566; in test [7], -0.345. In addition, the composite z-score is 0.221 in test [8], 0.359 in [9] and 0.0054 in [10]. The z-score in [2] was -0.4.
Take `O=C1O[C@H](c2ccccc2)[C@H](c2ccccc2)N2[C@H]1[C@@H](C(=O)N1CCCCCCC1)[C@]1(C(=O)Nc3ccc(C#CCCO)cc31)[C@H]2c1ccccc1OCCO`: the composite z-score turned out to be 1.62 in test [1]; 1.91 in test [3]; 3.03 in [4]; 1.73 in test [5]; 1.69 in [6]; 3.01 in [7]. Moreover, the composite z-score was found to be 2.38 in test [8], 5.84 in test [9] and 4.84 in test [10]. Moreover, the z-score in test [2] was -1.53.
In the case of `COC(=O)[C@@]1(Cc2ccc(OC)cc2)[C@H]2c3cc(C(=O)N4CCCC4)n(CCN4CNCC4=O)c3C[C@H]2CN1C(=O)c1ccccc1`, the composite z-score in test [1] is 0.218; in [3], -0.0543; in [4] it was 1.14; in test [5], 0.751; in [6], 1.19; in test [7], 2.77. For the same molecule, the composite z-score in test [8] is 2.43; in test [9], 1.11; in test [10], -0.169. The z-score in [2] was -0.0994.
As for `CN(C)C(=O)[C@]1(Cc2ccccc2N=[N+]=[N-])N=C(c2ccc(OCCCO)cc2)O[C@@H]1c1ccccc1N=[N+]=[N-]`, the composite z-score in [1] is 1.38; in test [3] it was 0.116; in test [4], 1.7; in [5] it was 0.497; in [6], -0.0179; in [7], 0.0796. For the same molecule, the composite z-score in test [8] is 1.39; in test [9], 2.54; in test [10] it was 1.22. In test [2], this molecule yielded a z-score of -2.69.
On to `COC(=O)C(CC#Cc1ccc2c(c1)[C@]1(C(=O)N2)[C@H](C(=O)Nc2nc3ccccc3s2)[C@H]2C(=O)O[C@H](c3ccccc3)[C@H](c3ccccc3)N2[C@@H]1c1ccccc1OCCO)C(=O)OC`, for which the composite z-score in [1] is 1.17; in test [3], 0.286; in [4] it was 1.42; in [5] it was 0.504; in test [6], -0.0346; in test [7] it was 0.257. For the same molecule, the composite z-score in test [8] came to 0.733; in test [9], 1.01; in test [10], 2.31. The molecule also yielded a z-score in test [2] of -2.55.
With `COc1ccc(CCNC(=O)[C@@]2(Sc3ccc(C)cc3)CC(=O)N(C3Cc4ccccc4C3)[C@@H]2c2ccc(CO)cc2I)cc1`, the composite z-score was 0.615 in [1]; -0.911 in test [3]; 0.113 in test [4]; 0.795 in test [5]; -0.0398 in [6]; -0.0234 in test [7]. Also, the composite z-score in [8] was 0.136; in test [9] it was 0.548; in test [10], 1.59. For the same molecule, the z-score in test [2] was -2.48.
